The nature of assay [1]: small molecules captured by biotinylated probe aFSTL3 – biochemical, small-molecule microarray, fluorescence 635/667, stem cell growth factor project, primary screen (AID 1064).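 Also: measures binding of the biotinylated anti-FSTL3 antibody to printed compounds.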 Conditions: higher = more signal.
Assay [2] can be described thus: binders from COS7 lysate, DM2A8 probe, primary screen, torsin A project, cell lysate, small-molecule microarray, fluorescence 635/667 (AID 1065). Particulars: higher = more signal, COS7 lysate expressing mutant human TOR1A.
A short description of assay [3]: small molecules captured by biotinylated probe aFGF2 – biochemical, small-molecule microarray, fluorescence 635/667, stem cell growth factor project, primary screen (AID 1067).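 Also: measures binding of biotinylated aFGF2 protein to printed compounds on slides; z-score merges feature fluorescence and signal-to-noise across triplicate slides.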 Conditions: higher = more signal.
Assay [4] can be described thus: small molecules captured by biotinylated probe aFGF10 – biochemical, small-molecule microarray, fluorescence 635/667, stem cell growth factor project, primary screen (AID 1071).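 Also: score merges 667 nm spot intensity and signal to noise from triplicate slides.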 Particulars: higher = more signal.
Assay [5] has as its target Neurogenic locus notch homolog protein 2 (Homo sapiens) (UniProt Q04721). Description: small molecules binding Notch2 protein – biochemical, small-molecule microarray, 635 nm fluorescence, stem cell growth factors, primary screen (AID 1073). Conditions: higher = more signal.
Assay [6] concerns the target Pro-neuregulin-1, membrane-bound isoform (Homo sapiens) (UniProt Q02297). The experiment in a line: small molecules binding neuregulin-1 protein – biochemical, small-molecule microarray, fluorescence 635/667, psychiatric disease protein project, primary screen (AID 1075).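 Also: score combines 667 nm spot fluorescence with signal to noise.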 Conditions: NRG1 binding, 635 nm fluorescence, higher = more signal.
In assay [7] the test system is Neuregulin-1 EGF-like domain. Description: small molecules binding NRG1 EGF domain – biochemical, small-molecule microarray, 635 nm fluorescence, primary screen (AID 1081).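 Also: binding of the protein to compounds printed on small-molecule microarray slides.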 Conditions: higher = more signal.
Assay [8] can be described thus: FRG1 expression reporter modulators in myotubes – cell-based, C2C12 myotubes, firefly/Renilla luciferase, luminescence, FRG1 inhibition for FSHD, primary screen (AID 1084). Particulars: FRG1 promoter luciferase, higher = more signal, called active from +8 up or from −8 down.
Assay [9] can be described thus: small molecules captured by biotinylated probe aFST – biochemical, small-molecule microarray, fluorescence 635/667, stem cell growth factor project, primary screen (AID 1086).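 Also: score merges 667 nm fluorescence with signal-to-noise of each printed compound spot.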 Particulars: higher = more signal.
The nature of assay [10]: binders of probe aHhip on microarray, primary screen, stem cell growth factor project, biochemical, small-molecule microarray, fluorescence 635/667 (AID 1087).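 Also: score merges spot fluorescence at 667nm with spot signal to noise ratio.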 Particulars: higher = more signal.
Assay [11] relates to PRMT1 (protein arginine N-methyltransferase 1). The experiment in a line: small molecules binding arginine methyltransferase PRMT1 – biochemical, small-molecule microarray, 635 nm fluorescence, primary screen (AID 1088).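 Also: binding of Prmt1 protein to compounds spotted on small-molecule microarray slides.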 Particulars: higher = more signal.
Assay [12] is described as follows: growth effects on S. cerevisiae YJM789 – YJM789 clinical isolate, OD600, 24 h, basal, primary screen (AID 1089).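 Also: growth of clinical yeast isolate S. cerevisiae YJM 789 seeded 1000 cells per well; test concentration not given here.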 Conditions: higher = more signal, called active from +8 up or from −8 down.
Assay [13] is described as follows: S. pombe growth modifiers, basal conditions – strain 972, OD600, 24 h, no modulator, primary screen (AID 1090).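 Also: basal condition with compound alone and no growth modifier present; test concentration not given here.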 Particulars: S. pombe 972 growth, higher = more signal, called active from +8 up or from −8 down.
Assay [14] in a line: budding yeast growth modifiers under rapamycin – strain BY4716, OD600, 96 h, primary screen (AID 1091). Also: test concentration not given here. Conditions: S. cerevisiae BY4716 + rapamycin, higher = more signal, called active from +8 up or from −8 down.
Assay [15] deals with Torsin-1A-interacting protein 2 (Homo sapiens) (UniProt Q8NFQ8). The experiment in a line: small molecules binding lysate-expressed LULL1 – cell lysate, human LULL1 lysate, 635/667 nm fluorescence, primary screen (AID 1092).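 Also: probe is lysate of COS7 cells overexpressing human LULL1; score merges per-feature 667 nm fluorescence with signal-to-noise.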 Conditions: small-molecule microarray, hLULL1 lysate binding, 635 nm fluorescence; higher = more signal.
Chain of Torsin-1A-interacting protein 2 (Homo sapiens) (Q8NFQ8 whole entry, looked up): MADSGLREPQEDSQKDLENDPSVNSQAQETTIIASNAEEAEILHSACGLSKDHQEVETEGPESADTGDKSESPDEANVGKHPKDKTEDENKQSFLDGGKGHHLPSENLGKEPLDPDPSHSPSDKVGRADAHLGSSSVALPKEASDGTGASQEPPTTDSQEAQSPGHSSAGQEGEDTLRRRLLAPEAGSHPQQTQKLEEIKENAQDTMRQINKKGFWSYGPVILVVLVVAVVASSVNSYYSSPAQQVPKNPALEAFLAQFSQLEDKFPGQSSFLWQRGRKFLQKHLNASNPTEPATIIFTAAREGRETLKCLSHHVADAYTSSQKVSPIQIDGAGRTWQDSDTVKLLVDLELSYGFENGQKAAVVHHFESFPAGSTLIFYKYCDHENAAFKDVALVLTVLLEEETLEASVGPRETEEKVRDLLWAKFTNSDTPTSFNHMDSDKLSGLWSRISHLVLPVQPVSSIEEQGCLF
Assay [16] is described as follows: optical density change of DRC41 E. coli – strain DRC41, OD650, 24 h, E. coli filamentation project, primary screen (AID 1093).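 Also: MC1000 strain lacking acrAB efflux and sulA so SOS filamentation is blocked; test concentration not given here.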 Conditions: E. coli DRC41 growth, higher = more signal, called active from +8 up or from −8 down.
A short description of assay [17]: probe aLefty2 binding to arrayed compounds – biochemical, biotinylated probe, 635/667 nm fluorescence, primary screen (AID 1094).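 Also: score merges spot fluorescence near 667 nm with spot signal-to-noise ratio.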 Particulars: small-molecule microarray, higher = more signal.
For assay [18], the system named is Noggin (protein binding on small-molecule microarray). The experiment in a line: small molecules binding Noggin protein – biochemical, 635/667 nm fluorescence, primary screen (AID 1095).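 Also: score merges 667 nm feature fluorescence with signal to noise over triplicate slides.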 Particulars: 635 nm fluorescence, higher = more signal.
Assay [19] has as its target Neurogenic locus notch homolog protein 3 (Homo sapiens) (UniProt Q9UM47). Description: small molecules binding NOTCH3 protein – biochemical, 635/667 nm fluorescence, primary screen (AID 1096). Conditions: small-molecule microarray, 635 nm fluorescence, higher = more signal.
The nature of assay [20]: probe aEGFR binding to arrayed compounds – biochemical, biotinylated probe, 635/667 nm fluorescence, primary screen (AID 1097).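 Also: probe is a biotinylated anti-EGFR antibody binding compounds printed on slides; score combines fluorescence near 667 nm and signal to noise of each spot.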 Conditions: small-molecule microarray, higher = more signal.

5 molecules from PubChem BioAssay can be followed below.

Active and inactive are the calls of the source.

Chain of Neurogenic locus notch homolog protein 3 (Homo sapiens) (Q9UM47 whole entry, looked up): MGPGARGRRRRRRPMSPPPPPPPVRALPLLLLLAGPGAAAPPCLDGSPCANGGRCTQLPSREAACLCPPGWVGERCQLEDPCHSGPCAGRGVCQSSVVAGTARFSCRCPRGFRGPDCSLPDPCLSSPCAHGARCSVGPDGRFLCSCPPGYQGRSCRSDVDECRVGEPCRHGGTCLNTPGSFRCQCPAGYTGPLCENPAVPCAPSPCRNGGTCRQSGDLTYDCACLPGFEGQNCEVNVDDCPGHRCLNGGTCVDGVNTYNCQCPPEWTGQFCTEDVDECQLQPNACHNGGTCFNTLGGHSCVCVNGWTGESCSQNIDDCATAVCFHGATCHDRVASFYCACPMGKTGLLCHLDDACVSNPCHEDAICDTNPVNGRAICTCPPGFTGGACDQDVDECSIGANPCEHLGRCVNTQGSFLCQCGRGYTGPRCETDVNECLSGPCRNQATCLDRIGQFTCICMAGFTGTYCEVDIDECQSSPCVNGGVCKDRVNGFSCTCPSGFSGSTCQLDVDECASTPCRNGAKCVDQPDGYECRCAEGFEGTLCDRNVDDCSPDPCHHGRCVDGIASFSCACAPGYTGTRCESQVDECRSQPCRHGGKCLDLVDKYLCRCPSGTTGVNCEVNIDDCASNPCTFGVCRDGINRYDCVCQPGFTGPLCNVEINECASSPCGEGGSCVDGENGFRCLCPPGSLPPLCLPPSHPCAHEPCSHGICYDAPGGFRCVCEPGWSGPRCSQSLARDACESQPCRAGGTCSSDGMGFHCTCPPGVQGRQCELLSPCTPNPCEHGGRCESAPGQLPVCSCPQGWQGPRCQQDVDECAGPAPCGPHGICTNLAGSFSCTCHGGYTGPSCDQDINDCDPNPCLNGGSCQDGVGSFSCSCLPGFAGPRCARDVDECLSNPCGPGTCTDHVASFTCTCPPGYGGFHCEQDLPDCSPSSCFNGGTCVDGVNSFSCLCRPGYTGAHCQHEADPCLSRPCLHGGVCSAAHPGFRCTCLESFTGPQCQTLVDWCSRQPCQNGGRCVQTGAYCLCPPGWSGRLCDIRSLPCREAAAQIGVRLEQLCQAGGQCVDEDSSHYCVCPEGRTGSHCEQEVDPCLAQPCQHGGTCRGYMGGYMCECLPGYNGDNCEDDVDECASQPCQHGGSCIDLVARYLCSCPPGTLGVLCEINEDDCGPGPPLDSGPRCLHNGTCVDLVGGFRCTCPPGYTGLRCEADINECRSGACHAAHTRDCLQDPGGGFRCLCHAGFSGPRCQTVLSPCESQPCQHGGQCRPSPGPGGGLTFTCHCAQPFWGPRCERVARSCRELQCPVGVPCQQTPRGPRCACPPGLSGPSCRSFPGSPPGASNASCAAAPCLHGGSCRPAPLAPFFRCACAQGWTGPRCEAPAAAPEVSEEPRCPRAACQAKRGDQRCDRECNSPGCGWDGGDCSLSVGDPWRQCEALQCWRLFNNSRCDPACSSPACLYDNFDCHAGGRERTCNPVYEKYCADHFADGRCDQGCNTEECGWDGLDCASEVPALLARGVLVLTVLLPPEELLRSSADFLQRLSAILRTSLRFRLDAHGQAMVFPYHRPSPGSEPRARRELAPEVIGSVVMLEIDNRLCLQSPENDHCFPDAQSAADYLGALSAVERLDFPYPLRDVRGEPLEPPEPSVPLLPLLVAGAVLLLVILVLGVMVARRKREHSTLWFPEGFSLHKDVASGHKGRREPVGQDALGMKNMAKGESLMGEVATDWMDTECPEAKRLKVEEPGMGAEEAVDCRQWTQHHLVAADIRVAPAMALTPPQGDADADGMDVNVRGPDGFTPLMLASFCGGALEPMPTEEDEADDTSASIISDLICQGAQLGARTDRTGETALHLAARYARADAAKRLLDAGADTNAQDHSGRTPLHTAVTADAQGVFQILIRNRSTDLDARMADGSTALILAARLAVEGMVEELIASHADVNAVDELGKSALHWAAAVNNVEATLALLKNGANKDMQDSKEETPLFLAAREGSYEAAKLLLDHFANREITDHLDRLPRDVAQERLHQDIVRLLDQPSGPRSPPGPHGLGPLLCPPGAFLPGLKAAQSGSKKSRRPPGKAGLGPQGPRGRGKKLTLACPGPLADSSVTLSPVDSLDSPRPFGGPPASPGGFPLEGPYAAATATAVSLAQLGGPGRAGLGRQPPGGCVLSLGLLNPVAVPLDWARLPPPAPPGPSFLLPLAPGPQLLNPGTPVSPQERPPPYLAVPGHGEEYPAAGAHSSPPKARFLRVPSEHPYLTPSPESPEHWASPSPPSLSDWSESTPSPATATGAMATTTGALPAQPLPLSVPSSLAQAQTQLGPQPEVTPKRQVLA
Chain of Pro-neuregulin-1, membrane-bound isoform (Homo sapiens) (Q02297 whole entry, looked up, the tested form may be a part, canonical isoform): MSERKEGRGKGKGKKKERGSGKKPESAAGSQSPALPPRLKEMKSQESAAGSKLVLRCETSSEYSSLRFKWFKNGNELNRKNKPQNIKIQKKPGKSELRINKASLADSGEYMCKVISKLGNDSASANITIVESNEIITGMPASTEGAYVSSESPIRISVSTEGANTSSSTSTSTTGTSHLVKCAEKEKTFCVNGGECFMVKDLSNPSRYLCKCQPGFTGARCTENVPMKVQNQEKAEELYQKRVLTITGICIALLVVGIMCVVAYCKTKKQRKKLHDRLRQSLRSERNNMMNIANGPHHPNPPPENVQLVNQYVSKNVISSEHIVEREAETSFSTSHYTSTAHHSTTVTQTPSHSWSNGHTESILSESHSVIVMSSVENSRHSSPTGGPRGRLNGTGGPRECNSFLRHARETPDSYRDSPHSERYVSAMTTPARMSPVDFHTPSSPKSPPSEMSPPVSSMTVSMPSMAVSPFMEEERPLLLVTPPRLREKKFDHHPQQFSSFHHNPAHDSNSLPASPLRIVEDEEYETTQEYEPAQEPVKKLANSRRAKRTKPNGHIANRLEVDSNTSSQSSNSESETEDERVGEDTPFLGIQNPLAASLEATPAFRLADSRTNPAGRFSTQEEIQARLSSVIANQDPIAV

In the case of `CC(=O)OC[C@H]1OC(ON=CC[C@@H]2C=C[C@H](OC(C)=O)[C@@H](COC(C)=O)O2)[C@H](OC(C)=O)[C@@H](OC(C)=O)[C@@H]1OC(C)=O` (stereo not given in full), the composite z-score was -0.314 in assay [1]; 0.585 in [2]; -0.076 in assay [3]; 0.398 in assay [4]; 0.94 in assay [5]; -0.555 in assay [6]. Also, the composite z-score was -0.595 in [7]; 0.52 in [9]; 0.0972 in assay [10]; 1.4 in [11]; 0.828 in assay [15]; 0.106 in assay [17]. For the same molecule, the composite z-score in [18] was 0.612; in [19], 0.448; in [20], 0.145. The z-score in [8] was -0.0946 (inactive); in assay [12] it was -0.763 (inactive); in assay [13], 0.17 (inactive); in [14] it was -0.64 (inactive); in assay [16] it was -0.16 (inactive).

For the molecule `CCOC(=O)[C@H](CC(C)C)NC(=O)CCC1CC(OC(=O)NCCc2ccc(F)cc2)CC2(CCCC(COC(=O)NCC(c3ccccc3)c3ccccc3)O2)O1` (stereo not given in full), the composite z-score was -0.65 in [1]; 0.149 in assay [2]; -0.136 in assay [3]; 0.433 in assay [4]; 0.787 in [5]; 0.221 in assay [6]. For the same molecule, the composite z-score in [7] was 1.12; in [9] it was 0.0026; in assay [10] it was -0.236; in [11], 1.41; in [15], 2.59; in [17] it was -0.105. Also, the results for the composite z-score in assay [18], in assay [19] and in [20] were 0.569, 0.499 and -0.127, respectively. Besides, the z-score is 2.36 (inactive) in assay [8]; -0.297 (inactive) in [12]; 0.427 (inactive) in [13]; -1.3 (inactive) in assay [14]; -0.198 (inactive) in assay [16].

`CC(C)CON=C1C[C@@H](O)[C@@H](O)[C@@H]2[C@@H]3C(=O)N(c4ccc(F)cc4F)C(=O)[C@@H]3CC[C@H]12`: the composite z-score is -0.337 in [1]; 1.29 in [2]; -0.214 in assay [3]; 0.269 in assay [4]; 0.737 in assay [5]; 0.668 in assay [6]. In addition, the composite z-score in [7] is 1.23; in [9], 0.803; in [10] it was 0.111; in [11], 1.55; in assay [15], 1.63; in [17] it was -0.304. Also, the composite z-score was 0.409 in [18], 1.08 in assay [19] and -0.0512 in [20]. Also, the z-score was -0.858 (inactive) in [8]; -0.254 (inactive) in [12]; -0.59 (inactive) in assay [13]; -0.337 (inactive) in assay [14]; -0.385 (inactive) in assay [16].

As to `C=CC[C@@H]1C=C[C@H](ON=C(C)CCN2CCc3nc(-c4ccccc4)c(-c4ccccc4)cc3C2)[C@@H](CO)O1`, the composite z-score in [1] was -0.374; in assay [2], 1.11; in assay [3], -0.2; in [4], 0.34; in assay [5], 0.65; in assay [6], 0.464. Moreover, the composite z-score in assay [7] is 0.942; in [9] it was 0.197; in assay [10], 0.0393; in assay [11] it was 1.55; in assay [15] it was 1.53; in assay [17], -0.152. The composite z-score was 0.631 in assay [18], 0.858 in [19] and -0.0332 in [20]. For the same molecule, the z-score in assay [8] was 1.23 (inactive); in [12], -0.67 (inactive); in assay [13], -4.53 (inactive); in [14] it was -3.82 (inactive); in assay [16], 1.42 (inactive).

In the case of `COC(=O)[C@@H]1CC[C@H](C)[C@@H](c2ccc(C)cc2)N1C(=O)c1ccc(C=NO[C@H](C)c2cn([C@H](CO)Cc3ccccc3)nn2)cc1`, the composite z-score is -0.02 in assay [1]; 0.522 in assay [2]; -0.0563 in assay [3]; 0.674 in assay [4]; 0.672 in assay [5]; -0.0294 in assay [6]. Besides, the composite z-score came to 1.12 in assay [7]; 0.517 in assay [9]; 0.837 in assay [10]; 1.04 in assay [11]; 0.6 in [15]; 0.0943 in assay [17]. For the same molecule, the composite z-score in [18] was 1.19; in [19], 1.05; in [20], 0.119. In addition, the z-score in assay [8] is 0.0599 (inactive); in assay [12], 0.149 (inactive); in [13], 0.0048 (inactive); in [14], 0.619 (inactive); in assay [16] it was -0.551 (inactive).
